Screening results as filed in PubChem BioAssay.
gsp ag = agonists of gsp mutant (McCune-Albright syndrome) | gsp mutant cells, cAMP HTRF, 30 min | Potency, µM (doses to about 76.9 µM), for inactives: at the top dose activation (cAMP increase), actives largely listed as activators | 340,000 tested, 0.13% active; active means well fitted activation curve with a large enough effect; inconclusive means small, poorly fitted or top-dose-only effect, or another doubt; inactive means no such curve, though single readings can be large or run the other way; cell line not stated here;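 further: phosphodiesterase inhibitor Ro 20-1724 added with compounds to block cAMP breakdown; potency means the concentration at half of the fitted maximal effect; nearly all actives have a fitted effect of over 60% in size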
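Cells in DMEM/10% FBS with G418 were pretreated with compounds in DMSO plus […] (300 uM stock) for 30 min at 37C. cAMP was measured by HTRF (cAMP-d2 plus anti-cAMP antibody-K) after 30 min at room temperature.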
gsp antag = gsp mutant antagonism; 340,000 tested, 0.4% active; Potency, µM (highest dose often 76.9 µM), for inactives: at the highest dose activity change, negative = inhibition, hits mostly inhibitors; gsp-mutant cells, cAMP HTRF, 30 min; calls by dose curve; cell line not stated here;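 further: intracellular cAMP measured with PDE inhibitor Ro 20-1724 present during compound exposure; potency means the concentration at half of the fitted maximal effect; on the % scale 0 is the no-effect control and ±100 the full control effect; nearly all actives have a fitted effect of over 65% in size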
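Cells in G418 medium, seeded 16-24 h, 37C; buffer exchange to DPBS + 1 mM CaCl2, 0.5 mM MgCl2, 0.05% BSA; cpds in DMSO + […] (300 uM stock), 30 min 37C; HTRF cAMP detection.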
RXFP1 antag = antagonists of human relaxin receptor RXFP1 | activity change, negative = inhibition, % at 57.5 µM | 350,000 tested, 0.59% active | AID 1259400 | HEK293-RXFP1, relaxin-stimulated cAMP HTRF, 30 min; stronger effect = lower value;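 active means activity change of -60% or lower, but not beyond a set lower limit; inconclusive means change between -60% and -40%, or beyond the set limit; inactive means change above -40%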; further: on the % scale 0 is the no-effect control and ±100 the full control effect
RXFP1 ag = RXFP1 (human) receptor agonism; Potency, µM (titrated, usually from 57.5 µM), without a hit: at the top dose activation, most hits filed as activators; Q9HBX9; 370,000 tested, 0.3% active; AID 2676; HEK293T-RXFP1 cAMP TR-FRET, 30 min; response scale: percent of porcine relaxin response, buffer zero; active means well fitted activation curve with a large enough effect; inconclusive means small, poorly fitted or top-dose-only effect; further: potency means the concentration at half of the fitted maximal effect; on the % scale 0 is the no-effect control and ±100 the full control effect; nearly all actives have a fitted effect of over 60% in size
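HEK293 cells stably expressing RXFP1, treated 30 min at 37C with compounds plus PDE4 inhibitor Ro 20174; cAMP measured by HTRF TR-FRET. Normalized to buffer and 29 nM porcine relaxin; EC50 by Hill fit.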
* marks the source's active call; other numbers are inactive results; ? = inconclusive; · = not tested or not shown; [ ] = another dose, or the depositor's remark. Most compounds without a hit are left out; they make up all but 0.9% or so of the library.

SMILES | gsp ag | gsp antag | RXFP1 antag | RXFP1 ag
CC(C)(C)C(=O)COC(=O)c1ccc(N)c([N+](=O)[O-])c1 | -15.4% | 12.8% | -2.2 | 1.1%
COc1ccc(/C=C/C(=O)NNC(=O)c2cc(C)oc2C)cc1 | -0.7%[15.4 µM] | 4.6% | -61.9* | 3.0%
CC[n+]1c(/C=C/c2ccc(N(C)C)cc2)ccc2ccccc21 | 20.0% | ? | -91.3* | 3.3%
O=C(NC(NC(=S)Nc1c(Cl)cccc1Cl)C(Cl)(Cl)Cl)c1cccc([N+](=O)[O-])c1 (stereo unspecified) | -12.0% | 35.5µM* | -37.5 | -1.7%
CC(=O)N1c2ccc(S(=O)(=O)N3CCCCCC3)cc2CC1C(=O)NCc1ccc(Cl)cc1 (stereo unspecified) | · | · | · | 4.2%
COc1ccc(NC(=O)Cc2c(F)cccc2Cl)cc1 | -48.8% | 18.4% | 2.1 | -0.2%
Cc1cc(C)c(C#N)c(SCC(=O)Nc2ccc(S(=O)(=O)Nc3onc(C)c3C)cc2)n1 | 17.8µM* | 5.2% | · | 13.7%
CCN(CCCNC(=O)c1cc2c(=O)n(C)c3ccccc3c2s1)Cc1ccccc1 | · | · | -5.3 | ·
CC(C)N=c1scc(-c2cccs2)n1/N=C/c1ccc(O)c(O)c1O | -25.5% | -13.6% | -62.6* | 1.4%
CCCC(=O)Nc1nc(C)c(C(C)=O)s1 | ? | 13.1% | 9.1 | 17.8µM*
Oc1cccc(-c2c3nc(c(-c4cccc(O)c4)c4ccc([nH]4)c(-c4cccc(O)c4)c4nc(c(-c5cccc(O)c5)c5ccc2[nH]5)CC4)C=C3)c1 | · | · | -100.3* | ·
CCC1=C[C@@H]2CN(C1)Cc1c([nH]c3ccccc13)[C@@](C(=O)OC)(c1cc3c(cc1OC)N(C)[C@H]1[C@@](O)(C(=O)OC)[C@H](OC(C)=O)[C@]4(CC)C=CCN5CC[C@]31[C@@H]54)C2 | · | · | -32.9 | ·
CN=c1scc(-c2ccccc2F)n1/N=C/c1ccc(O)c(O)c1O | 2.5%[15.4 µM] | 15.5% | -64.9* | -2.6%
NNC(=S)Nc1cccc(-c2n[nH]c(=S)o2)c1 | 10µM* | 1.2% | -8.5 | ?
CCOc1ccc(S(=O)(=O)Nc2ccccc2SC)c2cccnc12 | -16.4% | 12.6µM* | 6.7 | -2.5%
O=C1/C(=C/c2ccc(C(=O)O)cc2)CCC/C1=C\c1ccc(C(=O)O)cc1 | -2.3% | 4.4% | · | 0.5%
CCC(=O)N1CCCc2cc(S(=O)(=O)N3CCC(C(=O)Nc4ccc(F)c(F)c4)CC3)ccc21 | · | · | -14.1 | 2.6%
CCN1C(=O)C2(C(C(=O)c3ccc(C)o3)=C(O)C(=O)N2CCCN2CCOCC2)c2ccccc21 (stereo unspecified) | 8.9% | 3.3% | 7.5 | 15.0%
CCN1C(=O)C2(C(C(=O)c3cc4ccccc4o3)=C(O)C(=O)N2CCCN2CCOCC2)c2ccccc21 (stereo unspecified) | 106.4%[15.4 µM] | 20.0% | 47.9 | 15.8µM*
Cc1ccc(NC(=S)NCC2CCN(C(C)c3ccccc3)C2)cc1 (stereo unspecified) | 18.1% | 14.7% | -27.4 | 1.5%
COc1cc(NC(=O)CSC2=Nc3ccccc3N=C(c3ccc(F)cc3)C2)cc(OC)c1 | · | · | · | -0.4%
COCc1oc2ccc(NS(=O)(=O)c3ccc(C)cc3)cc2c1C(=O)OC | · | · | -15.0 | 4.6%
Cc1nc2ccc(NC(=O)c3cnc(Cl)c(Cl)c3)cc2s1 | 14.8%[15.4 µM] | 8.91µM* | -11.2 | 10.8%
CC(Oc1ccc2c3c(c(=O)oc2c1)CCC3)C(=O)NCC1CCC(C(=O)O)CC1 (stereo unspecified) | · | 31.6µM* | · | 3.2%
Cc1ccc(CCNC(=O)c2c3c(nc4ccccc24)C(=O)N(C2CCCCC2)C3)cc1 | · | · | -71.6* | 2.1%
SMILES | gsp ag | gsp antag | RXFP1 antag | RXFP1 ag
Cc1ccc(/C=N/n2c(-c3cccnc3)n[nH]c2=S)s1 | -19.6% | 7.94µM* | 9.7 | 0.4%
Cn1c2c(c(=O)n(C)c1=O)C(C(F)(F)F)(C(F)(F)F)N=C(c1ccc(Cl)cc1)N2 | -25.6% | 39.8µM* | -10.8 | -0.4%
CCOC(=O)c1cccc(NC(=O)CCc2nnc3ccc(N4CCN(C)CC4)nn23)c1 | 28.6% | 12.0% | 20.9 | 12.1%
Cc1ccc(C)c(N2CCN(CCCNC(=O)c3cnn(-c4ccccc4Cl)c3C3CCN(C(=O)OC(C)(C)C)CC3)CC2)c1 | · | · | ? | -2.8%
Cc1ccc(CN(Cc2ccco2)C(=O)COc2cccc(C)c2C)o1 | · | · | -96.1* | -0.1%
CC(CCc1ccccc1)NC(=O)C1CCN(c2nnc(-n3cccc3)s2)CC1 (stereo unspecified) | 12.6µM* | -2.4% | · | -0.9%
Cc1cccc(OCC(=O)N(Cc2ccc(N(C)C)cc2)Cc2ccco2)c1C | · | · | -17.3 | -0.6%
O=C1C2CC=CCC2C(=O)N1c1ccc(N2CCN(c3ccccn3)CC2)c([N+](=O)[O-])c1 (stereo unspecified) | -1.1% | 22.4µM* | -31.2 | 1.2%
CCOC(=O)C(=O)/C(C#N)=C/Nc1ccc(F)cc1 | 12.4% | 5.4% | -0.4 | 0.0%
O=C(CCNC(=O)N1CC(=O)Nc2ccccc21)NCc1cccc(Cl)c1 | 9.8% | 8.1% | -92.3* | 0.4%
CCOc1ccc(-c2cc(C)n3nc(C(=O)Nc4cc(Cl)ccc4O)cc3n2)cc1 | · | · | · | -0.9%
